The text below walks through data of PubChem BioAssay (NCATS).

The target in assay [1] is Lysosomal acid glucosylceramidase (Homo sapiens) (UniProt P04062). Briefly: Glucocerebrosidase-p2 (AID 348; in the data active means potency below about 10 µM; further: potency means the concentration at half of the fitted maximal effect). The note with it: purified GBA, blue fluorogenic substrate, 40 min. The essentials: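 Normal human glucocerebrosidase (0.2 nM) with blue fluorogenic substrate (80 uM final) in citrate/phosphate pH 5.9 with 10mM sodium taurocholate, 0.01% tween-20; 40 min RT, NaOH/glycine stop; fluorescence Ex 365/Em 440; AC50 from a titration from 0.6 nM upwards.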

Assay [2] in a line: AP1 Signaling Pathway (AID 357; active means well fitted curve in either direction with a large enough effect, not every such curve was filed as active; further: on the % scale 0 is the no-effect control and ±100 the full control effect). The note with it: ME-180 AP-1-bla reporter, EGF-induced, beta-lactamase ratio, 5 h; at 7.69 µM (top of the series) unless noted. An outline of the steps: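 Titration-series screen for positive or negative modulators of EC50 EGF-induced signaling in ME-180 cells carrying an AP-1-driven beta-lactamase reporter. After 5 hours at 37 degrees Celsius, CCF4 460nm/530nm emission ratio gave %Activity; AC50 values derived.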

Assay [3] addresses Cytochrome P450 1A2 (Homo sapiens) (UniProt P05177). The assay is described as follows: p450-cyp1a2 (AID 410; calls by dose curve; further: potency means the concentration at half of the fitted maximal effect). The following applies: recombinant CYP1A2, luciferin-ME demethylation, luminescence; series mostly up to 57 µM. The essentials:
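20nM CYP1A2, 100uM Luciferin-ME (=Km), 100mM KPO4; cpd 10 min RT; +NADPH regen, 60 min RT; stop/detect 20 min; luminescence. Normalized to furafylline 57 uM = full inhibition.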

A short description of assay [4]: NFAT Signaling Pathway (AID 444; active means well fitted curve in either direction with a large enough effect, not every such curve was filed as active;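 further: carbachol stimulus at about its EC50 of 1 µM final; on the % scale 0 is the no-effect control and ±100 the full control effect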). The following applies: Jurkat NFAT-bla M1, carbachol, beta-lactamase ratio, 5 h; at 7.69 µM (top of the series) unless noted. The essentials:
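Jurkat cells with NFAT-driven β-lactamase reporter and co-expressed M1 receptor, stimulated with carbachol (final 1 uM, ~EC50), compound titration, 5 h at 37 °C. CCF4 loaded 1 h at RT; 460/530 nm ratio gave %activity and AC50.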

The nature of assay [5]: Stat Signaling Pathway (AID 446; active means well fitted curve in either direction with a large enough effect, not every such curve was filed as active;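 further: ME-180 cervical cancer cells given 40 pM IL-6 alongside compound; SIE-controlled beta-lactamase reporter measured as 460/530 nm FRET emission ratio; on the % scale 0 is the no-effect control and ±100 the full control effect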). The note with it: ME-180 (cervical carcinoma) SIE beta-lactamase reporter, IL-6 stimulated, 5 h; at 7.69 µM (top of the series) unless noted. An outline of the steps:
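Overnight-plated ME-180 cells bearing a STAT Inducible Element beta-lactamase reporter; 5 h co-exposure to compound and 40 pM IL-6; values normalized to 300 pM IL-6 and 125 nM JAK inhibitor controls.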

In assay [6] the target is Glucocorticoid receptor (Homo sapiens) (UniProt P04150). Briefly: GR-GFP Redistribution (AID 450;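 active means compounds whose dose series gives a full or clear partial fitted curve of increased nuclear translocation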; further: potency means the concentration at half of the fitted maximal effect). The note with it: U2OS GR-GFP nuclear translocation, laser cytometry, 2 h.
Assay [7] shares this target. The assay is described as follows: GR-EFC Redistribution (AID 451; calls by dose curve; further: potency means the concentration at half of the fitted maximal effect). The note with it: CHO-K1 GR-EFC translocation, beta-gal luminescence, 2 h. The essentials:
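CHO-K1 cells expressing nuclear EA and GR-ED fragments of b-gal; compounds titrated up to 46 uM final, 2 h at 37 C. GR nuclear translocation read as complemented b-gal luminescence after 1 h RT detection.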

For assay [8], the target named is Mitogen-activated protein kinase 10 (Mus musculus) (UniProt Q61831). Briefly: JNK3 AlphaScreen Assay (AID 530; active means well fitted curve in either direction with a large enough effect, not every such curve was filed as active;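 further: kinase came from lysate of stimulated human HepG2 cells; signal reports phosphorylation of biotinylated GST-cJun 1-79 at Ser73 with 10 µM ATP; on the % scale 0 is the no-effect control and ±100 the full control effect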). The following applies: JNK3 lysate, c-Jun phosphorylation; series mostly up to 57.1 µM. An outline of the steps:
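HepG2 lysate (IL-1b/TNFa pre-activated) + biotin-GST-cJun 1-79 + anti-pSer73 cJun; cpd titration, 15 min RT; ATP 10 uM start; Tris pH 7.6, MgCl2, DTT, vanadate; beads in EDTA buffer; AlphaScreen.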
(In general: Alpha assays give light when donor and acceptor beads are brought close together.)

Assay [9] concerns the target Cytochrome P450 2C9 (Homo sapiens) (UniProt P11712). The assay is described as follows: qHTS Assay for Inhibitors and Substrates of Cytochrome P450 2C9 (AID 883). Further: potency means the concentration at half of the fitted maximal effect; nearly all actives have a fitted effect of over 60% in size. The note with it: recombinant CYP2C9, luciferin-H luminescence, 60 min; series mostly up to 57.1 µM. The essentials:
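10nM CYP2C9 + 100uM Luciferin-H (=KM), 25mM KPO4; cpd 10 min 37C; NADPH regen, 60 min 37C; stop/detect with P450 Glo-Buffer 20 min; luminescence. Norm. to 57uM sulphaphenazole as full inhibition.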

Assay [10] has as its target Cytochrome P450 3A4 (Homo sapiens) (UniProt P08684). Briefly: qHTS Assay for Activators of Cytochrome P450 3A4 (AID 885). Further: nearly all actives have a fitted effect of over 65% in size. The following applies: recombinant CYP3A4, Luciferin-PPXE luminescence, 60 min; series mostly up to 57.1 µM. An outline of the steps:
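Using 20nM recombinant human CYP3A4 in potassium phosphate (200mM), substrate Luciferin-PPXE at 25uM, luminescent luciferin detection followed a 60-min RT NADPH reaction; data scaled to 57 uM ketoconazole.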

For assay [11], the target named is Cytochrome P450 2C19 (Homo sapiens) (UniProt P33261). Briefly: qHTS Assay for Inhibitors and Substrates of Cytochrome P450 2C19 (AID 899). Further: potency means the concentration at half of the fitted maximal effect; nearly all actives have a fitted effect of over 60% in size. The following applies: recombinant CYP2C19, luciferin-H EGE luminescence; series mostly up to 57.1 µM. An outline of the steps:
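Luminescent read-out of luciferin formed from Luciferin-H EGE (10uM, equal to KM). Enzyme 5nM in 50mM KPO4; compound added, 10 min at 37C, then NADPH regenerating system for 60 min at 37C. Full inhibition defined by 57uM ketoconazole.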
For orientation: In qHTS, concentration-response curves come from the screen itself.

Assay [12] in a line: qHTS Assay for Lipid Storage Modulators (AID 1519; calls by dose curve). The following applies: Drosophila S3 cells, BODIPY lipid droplet/cell ratio, laser cytometry, cells loaded with oleic acid; for activity change, negative = inhibition: at 57.5 µM (top of the series). An outline of the steps: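 Cells seeded at 5,000 per well were treated with compounds over a concentration series and loaded with oleic acid (400 uM, as added). Lipid droplet fluorescence (488 nm excitation, 500-530 nm channel) was read by laser-scanning cytometry and normalized to 20 uM Triacsin C.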

Assay [13] concerns the target Dual specificity protein kinase CLK4 (Homo sapiens) (UniProt Q9HAZ1). The assay is described as follows: qHTS Assay for Inhibitors of CDC-like Kinase 4 (Kinase-Glo Assay) (AID 1770). Further: nearly all actives have a fitted effect of over 65% in size. Further: potency means the concentration at half of the fitted maximal effect. The following applies: recombinant Clk4, Kinase-Glo ATP depletion luminescence; series mostly up to 66.7 µM. An outline of the steps:
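Clk4 25 nM, RS peptide 100 uM, ATP 1 uM, pH 7.5 Tris, 10 mM MgCl2, 2.5 mM DTT; 4.5 h RT; ATP depletion read by Kinase-Glo luminescence.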

Assay [14] has the same target. Briefly: qHTS Assay for Inhibitors of CDC-like Kinase 4 (ADP-Glo Assay) (AID 1771). Further: nearly all actives have a fitted effect of over 70% in size. Further: potency means the concentration at half of the fitted maximal effect. The following applies: recombinant CLK4, ADP-Glo luminescence; series mostly up to 80 µM. An outline of the steps: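 25 nM Clk4, 100 uM RS peptide, 1 uM ATP (final); 2 mM MgCl2, 0.5 mM EGTA, 2.5 mM DTT, 0.01% Triton X-100; 1 hr RT. ADP-Glo readout: ATP depletion 45 min, conversion/luciferase 30 min, luminescence.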

For assay [15] the target is unchanged. Briefly: qHTS Assay for Inhibitors of CDC-like Kinase 4 (ADP-FP Assay) (AID 1795). Further: nearly all actives have a fitted effect of over 60% in size. Further: potency means the concentration at half of the fitted maximal effect. The note with it: Transcreener ADP fluorescence polarization; series mostly up to 50 µM. The essentials: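 Kinase activity was followed as ADP output, converted from fluorescence polarization with a calibration curve. Reactions ran one hour at low ATP (1 uM) with RS peptide substrate.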

For assay [16], the target named is Ubiquitin carboxyl-terminal hydrolase 1 (Homo sapiens) (UniProt O94782). Briefly: Inhibitors of USP1/UAF1: Pilot qHTS (AID 504865).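 Further: rhodamine fluorescence freed from ubiquitin-rhodamine substrate followed over time; top concentration of the series differs between compounds; on the % scale 0 is the no-effect control and ±100 the full control effect; nearly all actives have a fitted effect of over 35% in size.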 The note with it: purified USP1/UAF1, Ub-rhodamine cleavage fluorescence; series mostly up to 54.9 µM. The essentials:
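Enzyme-free wells gave the negative control, while test wells held 1nM USP1/UAF1 preincubated with compound for 15 min at room temperature. Ub-Rho at 150nM final started the reaction, and fluorescence at 480/540 nm was recorded kinetically.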

The nature of assay [17]: Primary qHTS for small molecule stabilizers of the endoplasmic reticulum resident proteome: Secreted ER Calcium Modulated Protein (SERCaMP) assay (AID 1508630). Further: on the % scale 0 is the no-effect control and ±100 the full control effect. The following applies: SH-SY5Y GLuc-SERCaMP (Gaussia luciferase released on ER calcium loss) secretion, thapsigargin, luminescence; series mostly up to 38.4 µM. The essentials:
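The SH-SY5Y reporter protocol was run at 3 concentrations up to 38.3 uM (primary) or 11 concentrations (follow-up): 16 h compound, 100 nM thapsigargin for 4 h, then extracellular luciferase luminescence.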

For assay [18], the target named is 3',5'-cyclic-AMP phosphodiesterase 4B (Homo sapiens) (UniProt Q07343). The assay is described as follows: qHTS Assay for Inhibitors of PDE-IV (AID 607; active means well fitted activation curve with a large enough effect in the main read-out, with a control signal flat, not every such curve was filed as active; further: % of control where 0% means no effect). The note with it: HEK293 ACTOne CNG channel cells, membrane potential fluorescence; series mostly up to 22.9 µM. An outline of the steps:
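Live HEK293 cells with a modified cyclic nucleotide-gated (CNG) channel report intracellular cAMP via membrane-potential dye fluorescence (ex 535/em 590 nm). Endogenous PDE-IV was targeted. Compounds were tested at up to 22.9 uM final; RO 20-1724 100 uM served as control.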

Where [19] appears, read: measured here: cell count channel max response.
Where [20] appears, read: measured here: lipid channel max response.

Records with an inconclusive call do not appear. Activity calls are given as the source filed them. Unless noted, the call rests on the fitted dose curve; in most records, active means well fitted curve in the direction sought with a large enough effect; inconclusive means small, poorly fitted or top-dose-only effect, or another doubt; inactive means no such curve, though single readings can be large; an effect the other way counts as inactive or inconclusive. Some results are limits rather than exact numbers.

Sequence of Glucocorticoid receptor (Homo sapiens) (P04150 whole entry, looked up): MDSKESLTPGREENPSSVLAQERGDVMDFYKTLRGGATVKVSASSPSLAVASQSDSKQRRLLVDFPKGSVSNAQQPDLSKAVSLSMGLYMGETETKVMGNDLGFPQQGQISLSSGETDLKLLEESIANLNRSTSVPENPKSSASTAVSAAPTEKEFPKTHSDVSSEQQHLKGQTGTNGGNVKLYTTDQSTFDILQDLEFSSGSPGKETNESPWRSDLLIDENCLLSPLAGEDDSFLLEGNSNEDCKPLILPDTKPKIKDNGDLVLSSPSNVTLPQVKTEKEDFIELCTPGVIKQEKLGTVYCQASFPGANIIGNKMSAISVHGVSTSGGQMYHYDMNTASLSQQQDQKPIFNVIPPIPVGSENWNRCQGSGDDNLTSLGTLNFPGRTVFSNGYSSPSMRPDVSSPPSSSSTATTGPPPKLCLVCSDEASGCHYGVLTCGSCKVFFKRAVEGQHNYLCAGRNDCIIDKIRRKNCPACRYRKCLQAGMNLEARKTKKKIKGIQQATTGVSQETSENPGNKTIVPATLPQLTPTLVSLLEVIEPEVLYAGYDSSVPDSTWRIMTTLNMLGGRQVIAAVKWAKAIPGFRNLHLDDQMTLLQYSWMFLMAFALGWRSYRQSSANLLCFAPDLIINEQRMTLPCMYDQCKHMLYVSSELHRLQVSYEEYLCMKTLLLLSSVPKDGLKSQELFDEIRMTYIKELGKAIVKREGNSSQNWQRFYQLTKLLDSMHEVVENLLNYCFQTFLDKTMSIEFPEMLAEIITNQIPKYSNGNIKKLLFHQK
Sequence of Dual specificity protein kinase CLK4 (Homo sapiens) (Q9HAZ1 whole entry, looked up): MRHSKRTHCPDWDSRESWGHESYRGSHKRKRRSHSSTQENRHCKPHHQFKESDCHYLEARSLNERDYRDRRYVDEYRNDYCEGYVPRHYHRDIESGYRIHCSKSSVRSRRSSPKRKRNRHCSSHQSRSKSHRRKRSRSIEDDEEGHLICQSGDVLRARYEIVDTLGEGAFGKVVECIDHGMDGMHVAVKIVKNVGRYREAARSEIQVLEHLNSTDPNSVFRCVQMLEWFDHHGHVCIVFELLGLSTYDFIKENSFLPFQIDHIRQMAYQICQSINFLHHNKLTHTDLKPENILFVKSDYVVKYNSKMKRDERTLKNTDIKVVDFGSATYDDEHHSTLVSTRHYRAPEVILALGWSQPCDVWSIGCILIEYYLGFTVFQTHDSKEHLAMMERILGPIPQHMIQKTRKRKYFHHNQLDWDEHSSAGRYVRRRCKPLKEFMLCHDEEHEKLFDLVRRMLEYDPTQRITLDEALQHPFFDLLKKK
Sequence of Cytochrome P450 3A4 (Homo sapiens) (P08684 whole entry, looked up): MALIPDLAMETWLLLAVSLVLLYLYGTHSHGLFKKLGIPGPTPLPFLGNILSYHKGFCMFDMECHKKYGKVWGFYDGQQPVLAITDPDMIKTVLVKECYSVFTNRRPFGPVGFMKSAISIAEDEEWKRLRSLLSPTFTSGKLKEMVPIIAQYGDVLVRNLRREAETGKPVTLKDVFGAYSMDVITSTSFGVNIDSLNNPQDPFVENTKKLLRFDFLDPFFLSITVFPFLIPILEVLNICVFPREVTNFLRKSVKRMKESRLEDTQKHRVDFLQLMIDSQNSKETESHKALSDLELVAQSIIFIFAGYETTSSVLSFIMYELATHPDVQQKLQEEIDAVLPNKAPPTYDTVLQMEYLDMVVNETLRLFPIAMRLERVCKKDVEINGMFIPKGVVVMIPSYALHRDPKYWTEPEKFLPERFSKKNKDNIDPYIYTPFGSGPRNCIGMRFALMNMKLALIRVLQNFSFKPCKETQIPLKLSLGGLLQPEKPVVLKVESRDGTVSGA
Sequence of Cytochrome P450 1A2 (Homo sapiens) (P05177 whole entry, looked up): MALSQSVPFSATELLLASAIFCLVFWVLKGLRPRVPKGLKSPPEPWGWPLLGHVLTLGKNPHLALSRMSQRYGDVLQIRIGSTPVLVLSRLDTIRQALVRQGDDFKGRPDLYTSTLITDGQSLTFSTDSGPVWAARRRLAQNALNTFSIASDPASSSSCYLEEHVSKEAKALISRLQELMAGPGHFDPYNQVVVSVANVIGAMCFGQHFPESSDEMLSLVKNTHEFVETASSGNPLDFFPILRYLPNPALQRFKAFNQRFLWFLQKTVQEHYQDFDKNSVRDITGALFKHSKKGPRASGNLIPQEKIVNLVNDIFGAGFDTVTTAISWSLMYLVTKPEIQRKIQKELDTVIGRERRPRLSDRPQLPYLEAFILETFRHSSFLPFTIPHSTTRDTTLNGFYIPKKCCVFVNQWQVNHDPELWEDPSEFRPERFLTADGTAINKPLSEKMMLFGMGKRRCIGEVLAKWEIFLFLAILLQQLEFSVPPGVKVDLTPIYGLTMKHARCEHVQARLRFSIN
Sequence of Ubiquitin carboxyl-terminal hydrolase 1 (Homo sapiens) (O94782 whole entry, looked up): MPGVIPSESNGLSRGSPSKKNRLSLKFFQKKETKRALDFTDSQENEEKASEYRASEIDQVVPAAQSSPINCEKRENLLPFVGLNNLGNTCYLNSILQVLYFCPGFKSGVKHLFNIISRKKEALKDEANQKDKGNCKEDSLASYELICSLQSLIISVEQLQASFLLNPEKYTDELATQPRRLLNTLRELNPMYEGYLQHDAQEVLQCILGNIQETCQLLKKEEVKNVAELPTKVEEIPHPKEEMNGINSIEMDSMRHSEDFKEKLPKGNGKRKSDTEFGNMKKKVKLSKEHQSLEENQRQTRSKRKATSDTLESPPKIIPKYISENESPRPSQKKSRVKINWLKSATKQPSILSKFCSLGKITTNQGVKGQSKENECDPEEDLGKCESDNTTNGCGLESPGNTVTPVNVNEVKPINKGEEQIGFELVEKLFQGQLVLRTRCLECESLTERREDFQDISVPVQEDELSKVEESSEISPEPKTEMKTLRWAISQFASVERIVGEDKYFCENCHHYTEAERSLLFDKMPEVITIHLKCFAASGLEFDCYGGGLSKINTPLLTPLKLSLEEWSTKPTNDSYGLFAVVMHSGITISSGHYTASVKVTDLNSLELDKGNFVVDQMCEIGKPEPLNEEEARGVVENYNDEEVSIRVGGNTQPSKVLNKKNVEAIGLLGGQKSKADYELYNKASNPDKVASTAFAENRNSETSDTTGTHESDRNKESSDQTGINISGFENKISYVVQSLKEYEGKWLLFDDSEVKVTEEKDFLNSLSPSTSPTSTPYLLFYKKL
Sequence of Lysosomal acid glucosylceramidase (Homo sapiens) (P04062 whole entry, looked up): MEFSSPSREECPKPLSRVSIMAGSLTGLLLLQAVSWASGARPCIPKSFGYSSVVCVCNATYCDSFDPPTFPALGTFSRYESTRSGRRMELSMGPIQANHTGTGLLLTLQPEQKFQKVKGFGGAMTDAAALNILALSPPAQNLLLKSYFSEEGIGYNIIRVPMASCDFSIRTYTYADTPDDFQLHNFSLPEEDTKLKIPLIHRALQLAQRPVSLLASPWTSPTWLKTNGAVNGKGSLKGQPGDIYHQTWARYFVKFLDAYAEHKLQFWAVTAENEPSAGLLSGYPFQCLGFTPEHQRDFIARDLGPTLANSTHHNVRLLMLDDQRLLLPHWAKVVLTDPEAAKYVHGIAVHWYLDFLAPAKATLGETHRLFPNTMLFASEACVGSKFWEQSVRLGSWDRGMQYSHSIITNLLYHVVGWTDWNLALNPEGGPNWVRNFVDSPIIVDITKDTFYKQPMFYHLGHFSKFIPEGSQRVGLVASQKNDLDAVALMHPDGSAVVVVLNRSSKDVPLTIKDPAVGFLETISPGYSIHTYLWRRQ
Sequence of Cytochrome P450 2C19 (Homo sapiens) (P33261 whole entry, looked up): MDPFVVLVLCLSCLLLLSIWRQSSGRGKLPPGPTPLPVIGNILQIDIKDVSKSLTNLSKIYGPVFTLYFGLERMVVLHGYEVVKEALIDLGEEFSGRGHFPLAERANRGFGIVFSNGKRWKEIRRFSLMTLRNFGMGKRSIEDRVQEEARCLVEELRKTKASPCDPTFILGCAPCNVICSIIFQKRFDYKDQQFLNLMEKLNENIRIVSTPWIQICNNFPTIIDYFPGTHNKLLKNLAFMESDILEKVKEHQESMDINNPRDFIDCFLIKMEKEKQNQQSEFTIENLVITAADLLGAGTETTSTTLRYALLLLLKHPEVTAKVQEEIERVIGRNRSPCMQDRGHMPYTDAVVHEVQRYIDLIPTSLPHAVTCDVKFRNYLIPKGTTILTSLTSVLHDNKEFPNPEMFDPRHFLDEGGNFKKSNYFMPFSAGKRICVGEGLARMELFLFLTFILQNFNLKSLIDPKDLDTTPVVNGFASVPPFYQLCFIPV
Sequence of 3',5'-cyclic-AMP phosphodiesterase 4B (Homo sapiens) (Q07343 whole entry, looked up): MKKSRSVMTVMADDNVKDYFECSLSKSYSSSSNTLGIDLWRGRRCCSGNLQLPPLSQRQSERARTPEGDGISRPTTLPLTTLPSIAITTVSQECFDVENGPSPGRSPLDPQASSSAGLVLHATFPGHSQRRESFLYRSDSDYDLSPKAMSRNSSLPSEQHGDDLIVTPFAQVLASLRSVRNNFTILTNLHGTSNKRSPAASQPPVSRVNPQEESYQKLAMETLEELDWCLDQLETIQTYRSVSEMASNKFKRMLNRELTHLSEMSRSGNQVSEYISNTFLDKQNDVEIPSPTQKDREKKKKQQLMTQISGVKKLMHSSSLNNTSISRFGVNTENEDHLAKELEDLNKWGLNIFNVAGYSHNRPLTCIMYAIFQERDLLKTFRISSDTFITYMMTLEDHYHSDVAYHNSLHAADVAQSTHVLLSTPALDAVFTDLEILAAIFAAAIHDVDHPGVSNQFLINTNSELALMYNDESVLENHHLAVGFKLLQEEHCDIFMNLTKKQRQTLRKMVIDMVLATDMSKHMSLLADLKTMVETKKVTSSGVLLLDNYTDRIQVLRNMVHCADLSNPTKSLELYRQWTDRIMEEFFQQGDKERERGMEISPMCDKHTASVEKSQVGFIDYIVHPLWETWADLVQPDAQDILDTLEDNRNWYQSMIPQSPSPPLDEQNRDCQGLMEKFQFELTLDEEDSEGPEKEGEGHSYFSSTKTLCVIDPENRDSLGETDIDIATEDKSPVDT

As for `COc1cccc(-c2nc(NCc3ccccc3)c3ccccc3n2)c1`, the Potency in assay [1] was > 11.4 µM (inactive); in [3], 3.16 µM (active); in assay [6], > 46 µM (inactive); in [7], > 46 µM (inactive); in [9], 1.26 µM (active); in assay [11], 3.98 µM (active). Moreover, the results for the Potency in [13], in assay [14] and in assay [15] were 6.31 µM (active), 6.31 µM (active) and 2.24 µM (active), respectively. The results for the activity change, negative = inhibition in assay [2], in assay [4] and in assay [12] were -17.6% (inactive), 0.742% (inactive) and -4.54% (inactive), respectively. The activity, negative = inhibition in assay [5] was -12.9% (inactive). In [8], the result was inactive. Further, the Potency entry in assay [10], in assay [16] and in assay [17] was “inactive” throughout. Also, the results for the max response in assay [12] (setting [19]) and in assay [12] (setting [20]) were 10.5% and 2.86%, respectively.

Turning to `COc1ccc(Oc2ncc3nc(-c4cn(C)c5ccccc45)c(=O)n(C4CC4)c3n2)cc1`, the figures for the Potency in assay [1], in assay [3] and in assay [7] were > 11.4 µM (inactive), 12.6 µM (active) and > 46 µM (inactive), respectively. Also, the activity change, negative = inhibition in assay [2] was -4.88% (inactive); in assay [4], 9.91% (inactive); in assay [12] it was 2.32% (inactive). The activity, negative = inhibition in [5] was 19% (inactive). The result in [8] was inactive. Also, the Potency entry in assay [18], in [10], in assay [13], in assay [14], in assay [15] and in [16] was “inactive” each time. For the same compound, the Potency result in assay [17] was “inactive”. For the same compound, the results for the max response in assay [12] (setting [19]) and in assay [12] (setting [20]) were 3.6% and 3.07%, respectively.
